Bioassay records as filed in PubChem.
In the library only some 12% were active in any assay of this set; here they are far more common.
L3MBTL1 inh: inhibitors of human L3MBTL1; Q9Y468; AlphaScreen L3MBTL1–H3K9me1 peptide binding; Potency, µM (titrated, usually from 57.1 µM), hits mostly inhibitors; hit rate 0.66% among 230,000; also: nearly all actives have a fitted effect of over 60% in size
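L3MBTL1 (50 nM) pre-complexed 30 min with biotinylated H3(1-15)K9me1 peptide (75 nM), then compounds added for 30 min at room temperature; AlphaScreen streptavidin donor/nickel chelate acceptor beads (10 ug/mL final) read after 30 min dark incubation.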
G9a inh: blocks human histone lysine methyltransferase G9a. Q96KQ7. G9a H3K9 monomethylation, AlphaScreen, 2 h. Potency, µM (highest dose often 102 µM), actives largely listed as inhibitors. hit rate 8.8% among 350,000; also: nearly all actives have a fitted effect of over 75% in size
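G9a (20 nM) preincubated 15 min RT with compounds, then 500 nM biotinylated H3K9 peptide and 20 uM SAM added; 2 h RT reaction. Monomethyl-H3K9 product detected by AlphaScreen with anti-H3K9me1 antibody, streptavidin donor and anti-rabbit IgG acceptor beads.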
Sfp inh: blocks B. subtilis Sfp PPTase activity; Potency, µM, hits mostly inhibitors; Q9F4F7; Biochemical Sfp PPTase activity, qHTS; hit rate 3.5% among 310,000;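 also: the enzyme is Sfp with the accession as filed and its product quenches rhodamine fluorescence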
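Fluorescence-quenching assay with 15 nM Sfp, 5 uM rhodamine-CoA and 12.5 uM BHQ-2-labelled ybbR peptide in pH 7.6 Hepes/MgCl2 buffer. Enzyme was pre-incubated with compound for 15 min at room temperature. Rate was taken from the 30-min fluorescence change (525/598 nm).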
HP1b chromo inh: blocks HP1-beta chromodomain binding to methylated histone tails | hit rate 0.56% among 390,000 | Potency, µM (titrated, usually from 114 µM), actives largely listed as inhibitors | AID 540317 | P83916 | AlphaScreen HP1-beta / biotin-H3K9me3 peptide binding; also: nearly all actives have a fitted effect of over 70% in size
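Compound inhibition of the preformed complex between 50 nM HP1-beta and 50 nM biotinylated H3K9me3 peptide was read by AlphaScreen. Buffer was PBS pH 7.4 with 0.01% Tween-20. Incubations ran 30 min at room temperature, with 10 ug/mL donor/acceptor beads.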
BAZ2B block: inhibitors of human BAZ2B bromodomain | hit rate 4.4% among 360,000 | AlphaScreen BAZ2B-H3K14Ac peptide displacement | Potency, µM (highest dose often 114 µM), hits mostly inhibitors | Q9UIF8; also: nearly all actives have a fitted effect of over 60% in size
Target sequence (Q9UIF8 whole entry, looked up): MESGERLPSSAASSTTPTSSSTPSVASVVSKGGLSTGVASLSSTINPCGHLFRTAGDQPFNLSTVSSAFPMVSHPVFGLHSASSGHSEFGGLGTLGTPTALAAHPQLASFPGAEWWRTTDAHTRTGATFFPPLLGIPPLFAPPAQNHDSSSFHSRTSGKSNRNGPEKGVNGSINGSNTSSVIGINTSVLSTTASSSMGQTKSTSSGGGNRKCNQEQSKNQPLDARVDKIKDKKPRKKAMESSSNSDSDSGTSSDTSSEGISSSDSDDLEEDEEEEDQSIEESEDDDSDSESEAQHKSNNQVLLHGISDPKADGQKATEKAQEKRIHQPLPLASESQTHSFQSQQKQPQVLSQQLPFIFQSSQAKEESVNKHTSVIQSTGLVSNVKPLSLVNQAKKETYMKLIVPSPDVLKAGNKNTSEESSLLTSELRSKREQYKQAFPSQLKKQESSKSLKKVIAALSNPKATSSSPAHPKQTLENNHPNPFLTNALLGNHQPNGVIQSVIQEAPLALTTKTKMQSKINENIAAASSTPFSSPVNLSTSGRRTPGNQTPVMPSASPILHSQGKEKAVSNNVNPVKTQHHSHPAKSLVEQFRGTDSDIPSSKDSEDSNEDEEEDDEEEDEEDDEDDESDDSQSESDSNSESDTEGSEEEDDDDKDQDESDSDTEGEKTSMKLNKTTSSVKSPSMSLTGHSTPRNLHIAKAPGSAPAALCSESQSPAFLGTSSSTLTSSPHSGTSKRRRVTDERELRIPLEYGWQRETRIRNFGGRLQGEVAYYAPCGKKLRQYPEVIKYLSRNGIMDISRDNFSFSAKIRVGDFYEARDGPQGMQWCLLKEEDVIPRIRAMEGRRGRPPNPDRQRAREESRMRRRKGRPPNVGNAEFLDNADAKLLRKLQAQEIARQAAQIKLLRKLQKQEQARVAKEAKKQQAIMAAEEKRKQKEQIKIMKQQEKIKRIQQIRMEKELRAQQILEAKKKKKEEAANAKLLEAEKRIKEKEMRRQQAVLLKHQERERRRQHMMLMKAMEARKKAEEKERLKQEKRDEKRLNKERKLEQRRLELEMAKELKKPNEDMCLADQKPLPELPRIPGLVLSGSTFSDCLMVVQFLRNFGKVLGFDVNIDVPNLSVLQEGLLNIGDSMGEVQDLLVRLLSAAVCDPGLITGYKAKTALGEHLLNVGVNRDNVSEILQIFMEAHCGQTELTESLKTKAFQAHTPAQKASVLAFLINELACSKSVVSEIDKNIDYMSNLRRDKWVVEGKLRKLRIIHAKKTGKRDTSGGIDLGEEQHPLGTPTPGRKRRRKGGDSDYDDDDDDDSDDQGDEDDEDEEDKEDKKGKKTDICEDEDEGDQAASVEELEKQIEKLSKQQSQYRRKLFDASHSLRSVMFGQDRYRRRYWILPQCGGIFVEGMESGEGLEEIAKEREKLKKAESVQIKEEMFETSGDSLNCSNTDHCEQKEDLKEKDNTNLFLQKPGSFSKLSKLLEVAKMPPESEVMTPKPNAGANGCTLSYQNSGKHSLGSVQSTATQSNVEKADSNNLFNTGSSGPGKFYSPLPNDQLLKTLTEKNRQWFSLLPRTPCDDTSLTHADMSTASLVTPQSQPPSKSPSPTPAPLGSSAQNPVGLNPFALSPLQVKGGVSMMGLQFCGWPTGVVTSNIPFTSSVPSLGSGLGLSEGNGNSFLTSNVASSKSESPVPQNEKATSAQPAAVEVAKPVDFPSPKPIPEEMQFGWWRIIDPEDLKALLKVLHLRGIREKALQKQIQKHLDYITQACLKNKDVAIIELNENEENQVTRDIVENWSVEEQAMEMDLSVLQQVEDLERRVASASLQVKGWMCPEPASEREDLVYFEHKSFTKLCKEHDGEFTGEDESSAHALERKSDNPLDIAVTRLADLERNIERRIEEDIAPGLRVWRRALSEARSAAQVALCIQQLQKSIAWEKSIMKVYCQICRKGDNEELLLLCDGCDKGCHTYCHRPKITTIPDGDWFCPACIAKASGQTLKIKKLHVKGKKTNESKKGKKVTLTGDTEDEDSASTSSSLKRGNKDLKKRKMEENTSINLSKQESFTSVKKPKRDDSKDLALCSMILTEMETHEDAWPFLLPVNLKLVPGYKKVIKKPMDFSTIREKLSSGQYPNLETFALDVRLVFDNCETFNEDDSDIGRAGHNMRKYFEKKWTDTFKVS
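Complex of BAZ2B and biotin-H3K14Ac (50 nM apiece) forms over 30 min at RT, then faces library compounds up to 110 uM for another 30 min; AlphaScreen beads added, 20 min dark incubation, luminescence read.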
JMJD2A Tudor: blocks the human JMJD2A Tudor domain | AID 504339 | AlphaScreen JMJD2A-Tudor / H3K4me3 peptide binding | hit rate 4.4% among 390,000 | Potency, µM (titrated, usually from 114 µM), most hits filed as inhibitors | O75164; also: nearly all actives have a fitted effect of over 50% in size
Hits are given with their value; 0 = inactive; ? = inconclusive; - = no result shown; ! = repeats disagree; [ ] = remark or other dose. Calls follow the shape of the dose curve; as a rule, active = well fitted curve in the direction sought with a large enough effect; inconclusive = small, poorly fitted or top-dose-only effect, or another doubt; inactive = no such curve, though single readings can be large; an effect the other way counts as inactive or inconclusive.

SMILES | L3MBTL1 inh | G9a inh | Sfp inh | HP1b chromo inh | BAZ2B block | JMJD2A Tudor
CNC(=O)CSP(=S)(OC)OC | - | - | ? | 0 | - | 0
CCOC(=O)c1ccccc1C(=O)OCC | - | 0 | 0 | 0 | - | 0
COc1ccc(S(=O)(=O)Nc2ccccc2OC)cc1N=Nc1c(O)[nH]c(=S)[nH]c1=O | 0 | - | - | ? | - | ?
CCS(=O)(=O)C1=NN2C(=N)/C(=C\c3ccc(OC(=O)c4ccco4)cc3)C(=O)N=C2S1 | - | 40µM | ? | 0 | ? | 0
O=C(O)CSCC(=O)N(Cc1ccccc1)c1nc(-c2ccccc2)c(-c2ccccc2)s1 | - | ? | 0 | 0 | 50.1µM | 56.2µM
O=C(Oc1ccccc1)N1CCC[C@@]2(CCN(Cc3ccccc3)C2)C1 | - | 0[12.7 µM] | 0 | - | - | -
CC(=NCCN1CCOCC1)c1c(O)n(-c2ccccc2C)c(=O)[nH]c1=O | 0 | 0 | 0 | 0 | 0 | 0
CCOC(=O)c1c(C)n(Cc2ccco2)c2ccc(O)cc12 | - | 8.9µM | 45µM | 0 | ? | 0
CC1CCCCN1CC(=O)c1ccc2cc[nH]c2c1 (stereo unspecified) | - | 32µM | 0 | 0 | 0 | 0
COc1ccc(NC(=O)CCS(=O)(=O)c2ccc3c(c2)oc(=O)n3C)cc1OC | - | 0 | 0 | 0 | 0 | 0
NC(=O)c1sc2nc3c(c(-c4cccs4)c2c1N)CCCC3 | 0 | 22µM | 0 | - | 0 | -
Cn1c(O)c(/C=N/NC(=O)c2ccncc2)c(=O)n(C)c1=S | - | 0[12.7 µM] | 0 | 0 | ? | ?
CC(C)c1cccc(C(C)C)c1OC(=O)NC(=O)c1c(F)cccc1F | - | 0[12.7 µM] | 0 | 0 | 0 | 0
O=C(Cc1ccccc1)N1CCN(Cc2ccccc2Cl)CC1 | - | 45µM | ? | ? | 20µM | 18µM
Ic1ccccc1CNC1C2CCN(CC2)C1C(c1ccccc1)c1ccccc1 (stereo unspecified) | - | 2µM | - | - | - | -
O=C1NC(=S)NC(=O)C1c1ccccc1 | - | - | - | ? | - | 50µM
O=C(c1ccncc1)N1CCC2(CC1)CN(Cc1ccccc1)C2 | - | 0[12.7 µM] | 0 | - | - | -
Cc1ccc(C)c(S(=O)(=O)Nc2ccc3c(c2)CCCN3C(=O)c2cccs2)c1 | - | ? | - | 0 | 0 | 0
CC1(C)CC(=O)C(C=NCCN2CCN(C(=O)Cc3ccc(F)cc3)CC2)=C(O)C1 | 0 | 35.5µM | 0 | 0 | 0 | 0
C#CCN1CCN(c2ccc(F)cc2)CC1 | 0 | 0[12.7 µM] | 0 | 0 | 0 | 0
CN1CCC(n2nccc2N)CC1 | - | 0[12.7 µM] | 0 | 0 | 0 | 0
CCCCCCCSc1cc(OC)c(CCN(C)C)cc1OC | ? | ? | 14µM | ? | 25µM | 35µM
O=c1[nH]c(=O)n(CC2CCCO2)c(O)c1/C=C1\C=Nc2ccccc21 (stereo unspecified) | 0 | 1.3µM | 0 | 0 | 0 | 0
CC(C)(C)c1ccc(/C=C2\Oc3cc(OC(=O)N4CCOCC4)ccc3C2=O)cc1 | 0 | 0 | 0 | 0 | 0 | ?
COC(=O)C1=Nc2ccccc2/C1=C\c1c(O)n(-c2cc(OC)ccc2OC)c(=O)[nH]c1=O | 0 | ? | ? | ? | 79µM | 0
SMILES | L3MBTL1 inh | G9a inh | Sfp inh | HP1b chromo inh | BAZ2B block | JMJD2A Tudor
COc1ccc(OCc2nnc(SCC(=O)NCC3CCCO3)n2N)cc1 (stereo unspecified) | 0 | - | - | ? | - | 0
CC(C)n1cnc2c(C(=O)N[C@H]3CN4CCC3CC4)cc(Cl)cc21 | - | 0 | 0 | - | - | -
COc1ccc2o/c(=N\O)c(C(=O)Nc3ccc(C)cc3)cc2c1 | 0 | 50.1µM | ? | 0 | 0 | 0
O=c1[nH]c(O)c(/C=C2\C=NN=C2c2ccccc2)c(=O)[nH]1 | - | 50µM | 50µM | 0 | 0 | 0
NC(=NCCc1ccc(I)cc1)SCCCc1cnc[nH]1 | - | ? | 0 | - | - | -
CC(C)C(=O)Nc1ccc([N+](=O)[O-])c(C(F)(F)F)c1 | 0 | 2.5µM! | 0 | 0 | 0 | 0
Clc1ccccc1-c1cncnc1NCCc1cnc[nH]1 | - | 0[0.501 µM] | 0 | - | - | -
COc1ccc(CN2CCN(Cc3ccccc3F)CC2)cc1 | - | 4µM | 79µM | 18µM | 18µM | 3.2µM
